# Measured values taken from PubChem BioAssay AID2158 (National Center for Advancing Translational Sciences (NCATS), 2009).
# Where “and” joins values, the source holds several entries; their conditions need not be identical. Equal entries are not always repeated. Results filed as inconclusive are left out. Calls of active or inactive are those of the source. The call rests on the fitted dose curve; in most records, active means well fitted inhibition curve with a large enough effect; inconclusive means small, poorly fitted or top-dose-only effect; inactive means no such curve, though single readings can be large or run the other way.
# Target: Cruzipain (Trypanosoma cruzi) (UniProt P25779)
# Assay: Confirmation qHTS Assay for Inhibitors of Cruzain; further: nearly all actives have a fitted effect of over 40% in size;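 on activity change, negative = inhibition: plate controls were uninhibited enzyme control for no effect and buffer wells lacking enzyme for full effect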
# Details: purified cruzain, Z-FR-AMC fluorescence, 0.01% Triton
# Outline: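 Reaction progress from the 60 s rise in AMC fluorescence (ex 360, em 450 nm) after adding 2 uM Z-FR-AMC. Before this, 1.5 nM cruzain sat 15 min at room temperature with compound in pH 5.5 acetate buffer with 5 mM DTT and 0.01% Triton X-100.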
# Potency means the concentration at half of the fitted maximal effect.
# Chain of Cruzipain (Trypanosoma cruzi) (P25779 123-467 limits assumed): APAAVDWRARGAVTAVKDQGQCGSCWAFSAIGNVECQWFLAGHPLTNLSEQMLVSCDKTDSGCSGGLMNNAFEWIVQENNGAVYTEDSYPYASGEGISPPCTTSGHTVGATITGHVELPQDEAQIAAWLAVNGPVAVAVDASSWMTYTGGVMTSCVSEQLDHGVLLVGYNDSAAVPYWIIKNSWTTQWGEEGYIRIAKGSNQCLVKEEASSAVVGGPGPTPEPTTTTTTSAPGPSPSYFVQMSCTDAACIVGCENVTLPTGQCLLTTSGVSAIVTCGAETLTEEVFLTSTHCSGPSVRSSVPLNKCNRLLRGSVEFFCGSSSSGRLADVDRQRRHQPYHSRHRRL
SMILES,"activity change, negative = inhibition",Potency
O=C(Cc1nnc(CNC(=O)c2ccccc2)o1)Nc1cc(C(F)(F)F)ccc1Cl,-8.68% (inactive),–
O=C1/C(=C/c2ccco2)CCc2ccccc21,–,2.51 µM (active)
O=C(CNC(=O)c1ccc2cc[nH]c2c1)OC(C(=O)Nc1cc(C(F)(F)F)ccc1Cl)c1ccccc1 (stereo not drawn),–,12.6 µM (active)
O=C(O)Cc1nnc(-c2cc3ccccc3[nH]2)s1,10.6% (inactive),–
NC(=S)N/N=C\c1ccc(-c2cccc(Cl)c2Cl)o1,–,1 µM (active)
O=C(Cn1c(=O)oc2cc(S(=O)(=O)N3CCCCCC3)ccc21)NC1CCCCCCC1,-3.87% (inactive),–
O=c1c2ccccc2sc2nc(C3CCCCC3)n(Cc3ccco3)c(=O)c12,–,25.1 µM (active)
COc1ccccc1-c1nn2c(-c3cc(C)[nH]n3)nnc2s1,-12.2% (inactive),–
N#Cc1nc(NCC(F)F)nc(Nc2cc(F)cc(F)c2)n1,–,0.0251 µM (active)
Cn1nc(-c2ccc(F)cc2)nc2c(=O)n(C)c(=O)nc1-2,–,0.631 µM (active)
O=C(NCCc1nc2ccccc2n1CCOc1ccc(Cl)cc1)C1CCCCC1,–,0.158 µM (active)
Cc1cc(C)cc(OCCCn2c(CCNC(=O)C3CCCCC3)nc3ccccc32)c1,–,0.891 µM (active)
O=C(COC(=O)CNC(=O)C1CCCCC1)NC1CC1,–,15.8 µM (active)
O=C(CNC(=O)c1ccccc1)OCC(=O)c1cccc2ccccc12,-21.8% (inactive),–
CCC(C)NC(=O)c1ccc2nc(-c3ccco3)c(-c3ccco3)nc2c1 (stereo not drawn),–,7.08 µM (active)
O=C(NCCc1nc2ccccc2n1Cc1ccccc1F)c1ccc(F)cc1,–,1.58 µM (active)
S=C(NC1CCCCC1)N(CCc1nc2ccccc2[nH]1)C1CCCC1,–,0.631 µM (active)
N#CN1CCC(N[S+](=O)([O-])c2cccc(F)c2)CC1,-1.96% (inactive),–
CCC(C(=O)NC1CCCCC1)n1c(SCc2ccccc2F)nc2ccncc21 (stereo not drawn),–,4.47 µM (active)

SMILES,"activity change, negative = inhibition",Potency
O=C(O)c1c(Sc2ccccc2)c2cc(Cl)ccc2n1Cc1ccc(Cl)cc1,–,8.91 µM (active)
CCc1ccc2[nH]c(=O)c(CN(Cc3ccco3)Cc3nnnn3Cc3ccco3)cc2c1,-11.7% (inactive),–
Cc1ccc(SCCC(=O)OCC(=O)Nc2ncc(Cl)cc2Cl)cc1,-19.6% (inactive),–
O=C(COC(=O)CNC(=O)c1ccccc1)Nc1ccccc1Cl,–,11.2 µM (active)
CN(CCNC(=O)c1cc2c(=O)n(C)c3ccccc3c2n1C)Cc1ccccc1,-49.8% (inactive),–
CCn1cnc2c(NCc3cccnc3)nc(C#N)nc21,-4.84% (inactive),–
FC(F)Sc1ccc(N=C2NN=C(c3ccc4c(c3)OCCO4)CS2)cc1,-6.33% (inactive),–
N#Cc1nc(Nc2cc(F)cc(F)c2)c2ncn(C3CCCC3)c2n1,–,0.0224 µM (active)
COc1nc(C#N)nc(N2CCCC2)n1,–,3.98 µM (active)
Cc1cccc(C)c1OCCn1c(CCNC(=O)C2CCCCC2)nc2ccccc21,–,1.12 µM (active)
Cc1ccc2[nH]c(=O)c(CN(CCO)Cc3nnnn3Cc3ccco3)cc2c1,-3.64% (inactive),–
O=C(NNC(=O)c1cc2ccccc2[nH]1)OCc1ccccc1,2.31% (inactive),–
O=C(COC(=O)CNC(=O)c1ccccc1Cl)Nc1cc(C(F)(F)F)ccc1Cl,–,3.55 µM (active)
Cc1ccccc1OCCCn1c(CCNC(=O)C2CCCCC2)nc2ccccc21,–,1 µM (active)
N#Cc1nc(Nc2cc(F)cc(F)c2)c2ncn(CC(F)F)c2n1,–,0.01 µM (active)
CCCNc1nc(C#N)nc(Nc2ccccc2)n1,–,0.794 µM (active)
CCOc1ccc(-c2nn3c(-c4cc(-c5ccccc5)n[nH]4)nnc3s2)cc1,-7.68% (inactive) and -5.69% (inactive),–
O=C(NCCc1nc2ccccc2n1CCOc1ccc2ccccc2c1)C1CCCCC1,–,3.55 µM (active)
CCOc1ccc(C(=O)COC(=O)CNC(=O)C2CCCCC2)cc1,–,3.16 µM (active)
